Source: PubChem BioAssay (National Center for Advancing Translational Sciences (NCATS))
IL-1B inflam inh = qHTS for Inhibitors of Inflammasome Signaling: IL-1-beta AlphaLISA Primary Screen; 360,000 compounds, 4.7% hits; activity change, % at 57.5 µM; THP-1 LPS/ATP IL-1B secretion, AlphaLISA, 16 h; hits give low values; in the data active means activity change below about -50%; inconclusive means mostly about -30% to -49%
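Secreted IL-1B measured by AlphaLISA bead assay after 16 h compound exposure of THP-1 cells; compounds (final up to 57.5 uM) added 1 h before LPS (250 ng/mL) and ATP (1.25 mM) stimulation; lower signal means less secretion.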
TDP1 cell noCPT = qHTS for Inhibitors of human tyrosyl-DNA phosphodiesterase 1 (TDP1): qHTS in cells in absence of CPT; DT40 Tdp1-/- hTDP1 cells, no CPT, ATP luminescence, 48 h; Potency, µM (highest dose often 46.2 µM), hits mostly inhibitors; 420,000 compounds, 15% hits; AID 686978, 2013; further: nearly all actives have a fitted effect of over 55% in size
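Growth kinetics read by CellTiter-Glo luminescence after ≥48 hr at 37 °C. Cells: DT40 Tdp1-/- stably carrying human TDP1, 400 per well, compound exposure in the absence of CPT (DMSO vehicle).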
DT40 TDP1 CPT = qHTS for Inhibitors of human tyrosyl-DNA phosphodiesterase 1 (TDP1): qHTS in cells in presence of CPT | chicken DT40 Tdp1-/-;hTDP1 cells + 20 nM CPT, ATP luminescence, 48 h | AID 686979, 2013 | Potency, µM (series often up to 46.2 µM), actives largely listed as inhibitors | 420,000 compounds, 12% hits; further: nearly all actives have a fitted effect of over 55% in size
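Cell growth measured by CellTiter-Glo luminescence after a minimum 48 h, 37 C compound exposure with 20 nM CPT in Tdp1-knockout DT40 cells stably expressing hTDP1, seeded 400/well; qHTS titration format.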
HT1080-NT tox = qHTS for induction of synthetic lethality in tumor cells producing 2HG: qHTS for the HT-1080-NT fibrosarcoma cell line. HT-1080-NT fibrosarcoma viability, CellTiter-Glo ATP luminescence, 48 h. Potency, µM (titrated, usually from 46.1 µM), most hits filed as cytotoxic. 360,000 compounds, 1.6% hits. AID 686970, 2013;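 further: NT is the 2HG producing partner of a matched IDH1 knockdown line; nearly all actives have a fitted effect of over 55% in size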
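Luminescent CellTiter-Glo readout after 48 hours of compound exposure at 37 degrees C defined viability of HT-1080-NT cells. Activity was normalized to DMSO wells and cell-free media wells; concentration-response curves were fitted and assigned curve classes.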
HT1080 IDH1KD tx = qHTS for induction of synthetic lethality in tumor cells producing 2HG: qHTS for the HT-1080-IDH1KD cell line. HT-1080 IDH1 knockdown viability, ATP luminescence, 48 h. Potency, µM (titrated, usually from 46.1 µM), most hits filed as cytotoxic. 360,000 compounds, 2% hits. AID 686971, 2013
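Cytotoxicity counter-line: IDH1KD HT-1080, 48 h, CellTiter-Glo. Curves classed by r2, magnitude and activity.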
A number is an active result; – = inactive; ? = inconclusive; · = no result given; [ ] = remark or other dose. Shown are actives, neighbours in structure and some others; about 19% of the full set was active somewhere. Unless noted, the call rests on the fitted dose curve; in most records, active means well fitted curve in the direction sought with a large enough effect; inconclusive means small, poorly fitted or top-dose-only effect, or another doubt; inactive means no such curve, though single readings can be large; an effect the other way counts as inactive or inconclusive.

SMILES | IL-1B inflam inh | TDP1 cell noCPT | DT40 TDP1 CPT | HT1080-NT tox | HT1080 IDH1KD tx
O=[N+]([O-])c1ccc(Cl)c(/C=N/n2c(-c3ccncc3)n[nH]c2=S)c1 | – | ? | 18.4µM | – | ?
CCOc1ccc(-c2cc(NC(=O)c3ccccc3)c(C(=O)OC)s2)cc1 | · | 12µM | ? | · | ·
CC(C)NC(=O)N1CC2(CCN(C(=O)c3cccn3C)CC2)C1 | · | – | – | · | ·
O=[N+]([O-])c1cccc(S(=O)(=O)N2CCN(c3nc(-c4cccs4)nc4ccccc34)CC2)c1 | · | – | – | · | ·
CCCCCCCCCC(=O)NNC(=O)c1c(O)c2ccccc2n(CC)c1=O | – | 8.2µM | ? | – | –
CC(C)N(C(=O)[C@H]1C[C@H](CC(=O)NCc2cccc(C(F)(F)F)c2)C(=O)N2CCc3c([nH]c4cc(CCC(=O)N(C)C)ccc34)[C@]12C)C(C)C | -67 | ? | ? | – | –
c1ccc(-c2nc(NCC3CCCO3)c3oc4ccccc4c3n2)cc1 (configuration not stated) | – | ? | – | – | –
O=C(Nc1nc(-c2cccs2)cs1)c1ccc([N+](=O)[O-])o1 | -90 | 21µM | ? | ? | ?
COc1cccc(-n2c(SC)nnc2C2CCN(Cc3cccc(OC)c3O)CC2)c1 | · | ? | –[9.04 µM] | · | ·
O=[N+]([O-])c1cccc(/C=N/Nc2nc(N3CCOCC3)nc(N3CCOCC3)n2)c1 | – | ? | – | – | –
CCOC(=O)Cc1csc(NC(=O)c2ccc3ccccc3n2)n1 | – | 18µM | ? | – | –
COC(=S)Nc1cccc(C(F)(F)F)c1 | · | – | – | – | –
O=C(Nc1ncccc1O)c1ccc2c(c1)OCCO2 | – | 15µM | 23µM | – | –
Cc1cccc(N(C)C(=O)CCS(=O)(=O)c2cc3c(cc2Cl)NC(=O)CO3)c1 | – | – | – | – | –
COc1ccc(C2C3=C(CC(C)(C)CC3=O)Oc3ncn(CC(C)C)c(=N)c32)cc1 (configuration not stated) | -60 | ? | ? | – | –
COc1ccccc1N1CCN(CC(=O)Nc2ccccc2C(=O)NCCc2ccccc2)CC1 | – | 16µM | 15µM | –[9.24 µM] | –
COC(=O)c1c(NC(=O)C(=O)NCC2CCCO2)sc2c1CC(C)(C)OC2 (configuration not stated) | – | – | ? | – | –
CC(=O)c1ccc(NS(=O)(=O)c2ccc(N/C=C/C(=O)c3ccc(F)cc3)cc2)cc1 | – | ? | ? | – | –
O=S(=O)(Nc1ccccc1N1CCOCC1)c1ccccc1C(F)(F)F | – | 18µM | ? | – | –
O=C(NCC(c1ccco1)N1CCCCC1)c1ccc(COc2ccc(Cl)cc2)cc1 (configuration not stated) | -75.5 | 13µM | 20.6µM | 18.4µM | ?
CC(NC(=S)NCCN1CCOCC1)C12CC3CC(CC(C3)C1)C2 (configuration not stated) | – | ? | ? | – | –
CCCc1ccc(C(=O)O)cc1 | · | – | – | · | ·
CCOC(=O)c1c(NC(=O)CSc2c[nH]c3ccccc23)sc2c1CCC2 | – | 13µM | ? | ? | ?
Cc1[nH]n2c(=O)c3c(nc2c1-c1ccccc1)CCC3 | – | – | – | – | –
Cc1ccc(C)c(S(=O)(=O)N2CCCC2CNC(=O)C(=O)NC2CCCCCC2)c1 (configuration not stated) | – | 23.1µM | ? | – | –
SMILES | IL-1B inflam inh | TDP1 cell noCPT | DT40 TDP1 CPT | HT1080-NT tox | HT1080 IDH1KD tx
O=C(COC(=O)c1ccc(F)c(S(=O)(=O)N2CCCCC2)c1)NCc1ccc(F)cc1 | – | ? | – | – | –
CC(/C=C/c1ccccc1)=N/O | – | – | – | – | –
N/C(=N\N=C\c1ccnc2ccccc12)SC1CC(=O)N(c2ccc(Br)cc2)C1=O (configuration not stated) | – | 15µM | ? | – | –
COc1ccccc1C(=O)NC1CCN(C(=O)Nc2ccc(F)cc2)CC1 | – | – | – | – | –
O=C(Nc1cccc(C(F)(F)F)c1)Nc1cccs1 | · | 21µM | ? | · | ·
O=c1c2c(-c3ccc([N+](=O)[O-])cc3)ccnc2[nH]n1-c1ccccc1 | – | – | – | – | –
Cc1ccc(-c2nc3cc(NC(=O)c4cc5ccccc5o4)ccc3o2)cc1 | · | ? | – | · | ·
Cc1ccc(C)c(N2CCN(c3nc4ccccc4c(=O)n3Cc3ccccc3)CC2)c1 | – | – | – | – | –
COc1ccccc1NC(=O)c1cnc(SCC(=O)NCCc2ccccc2)n(C)c1=O | – | 10µM | 16µM | – | –
